Laboratory results: PubChem BioAssay
Results filed as inconclusive are left out. Active and inactive are the calls of the source.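 How the source made its calls, unless noted: active means Her2 level under about 52% in both replicate screens, with viability over 70% of control (limit read from the data); inconclusive means Her2 under the limit in one screen only, or viability under 70%; inactive means Her2 level above the set limit.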

Tests used:
[1] = reducers of endogenous Her2 protein level, primary screen, SKBR3 breast tumor cells, AlphaScreen, ATP viability (AID 461); settings: 18-24 h, measured here: SKBR3 viability, ATP luminescence, at 10 µM;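 on Her2 level: lower value means less Her2 protein in the cells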;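 on viability: percent of carrier control wells set as 100% viability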
[2] = target: Receptor tyrosine-protein kinase erbB-2 (Homo sapiens) (UniProt P04626); test: as above; settings: 18-24 h, at 10 µM, stronger effect = lower value
[3] = SK-BR-3 cell growth inhibitors, pilot screen, 24 h, human (AID 572;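 active means viability at or below 10% of carrier control in both of two separate runs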;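 further: compound exposure lasted between 18 and 24 h rather than exactly 24 h; 100% = carrier-treated control wells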); settings: SK-BR-3 viability, CellTiter-Glo luminescence, at 10 µM, stronger effect = lower value
[4] = HUVEC growth inhibition – cell-based, human, primary screen (AID 575;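 active means viability at or below 30% in both replicate assays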;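 further: 100% = median of untreated cell wells with 0.1% DMSO on each plate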); settings: HUVEC proliferation, CellTiter-Glo luminescence, 72 h; at 10 µM; stronger effect = lower value
[5] = growth inhibitors of H69AR lung tumor, primary screen, human, duplicate replicates (AID 580;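 active means viability at or under a set limit in both replicates, limit being median viability minus 3 SD, cut at about 48% in these data, passing the limit was not always enough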;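 further: 100% = mean luminescence of untreated wells and 0% = no signal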); settings: H69AR lung tumor cells viability, ATP luminescence, 72 h; at 10 µM; stronger effect = lower value
[6] = reversal of MRP1-mediated doxorubicin resistance, pilot screen, H69AR cells, doxorubicin co-treatment (AID 601;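 active means viability loss from added drug above about 55%, and viability with drug at most 40%, in both replicates, limit read from the data, passing the limit was not always enough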); settings: CellTiter-Glo, 72 h, at 10 µM; for differential viability (reversal): stronger effect = higher value
[7] = 384-well plate pilot, post-Golgi transport modulator project, inhibition of yeast transport mutant growth (AID 636; in the data active means inhibition above about 31%); settings: absorbance 615 nm, about 18 h, stronger effect = higher value
[8] = growth suppression of yeast trafficking mutant, preliminary HTS, modulators of trafficking downstream of Golgi apparatus project, 1536-format plate, OD 615 nm (AID 637; in the data active means inhibition above about 30%); settings: yeast transport mutant growth, absorbance 615 nm, 18 h; stronger effect = higher value
[9] = OD615 S. cerevisiae growth inhibition, permissive medium, pilot counter-assay, permissive growth control for S. cerevisiae lifespan shortening project (AID 705;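 active means growth inhibition above 25% in both replicates, a cutoff set 3 SD above the mean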); settings: OD615, 24 h, at 10 µM, stronger effect = higher value
[10] = Restrictive medium S. cerevisiae growth inhibition, OD615, pilot screen of yeast lifespan reduction project, restrictive growth control (AID 706;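 active means growth inhibition above a set limit, 3 SD over mean compound inhibition, in both replicates, cut at about 43% in these data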;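 further: modified DeaD lifespan yeast strain shifted to restrictive glucose medium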); settings: OD615, 48 h, at 10 µM, stronger effect = higher value
[11] = viability gain of MRP-1-high H69AR cells under doxorubicin, pilot screen, MRP-1 activator project, CellTiter-Glo, duplicate (AID 807;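 active means viability increase at or above a cutoff of the median across tested compounds plus 3 SD, cut at about 8.5% in these data, passing the limit was not always enough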;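 further: compound pretreatment 18-22 h then 72 h combined with doxorubicin; 0% = doxorubicin alone and 100% = vehicle without doxorubicin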); settings: H69AR viability with doxorubicin, CellTiter-Glo luminescence; at 10 µM; stronger effect = higher value
[12] = growth suppression of beta-catenin knockout HCT116, pilot screen, human colon tumor cells (AID 823;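 active means cell viability at or below a set limit in both duplicate runs, the limit being the all-compound median minus 4 SD, cut at about 23% in these data, passing the limit was not always enough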;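 further: 0% = wells killed by 20 µM Hyamine and 100% = untreated DMSO cell wells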); settings: CellTiter-Glo, 60 h, at 10 µM, stronger effect = lower value
[13] = growth suppression of PTEN-deleted HCT116, pilot screen, cell-based, HCT116 clonal line, CellTiter-Glo (AID 824;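 active means viability at or below 27.92% in each of two runs, the all-compound median minus 4 SD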;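 further: 0% = 20 µM Hyamine control and 100% = vehicle cell control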); settings: 60 h, at 10 µM, stronger effect = lower value
[14] = inhibitors of the yeast RAM network, pilot screen, dse1pr::URA3 reporter, 5-FOA selection (AID 869;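 active means inhibition over a set limit, the all-compound mean plus 3 SD, in both replicate runs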;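 further: 0% = DMSO wells with no growth and 100% = 10 µM 1-NA-PP1 with full growth; RAM network block rescues cells from 5-FOA so hits raise OD615 growth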); settings: S. cerevisiae dse1pr::URA3 5-FOA growth, OD615, 2 d; at 10 µM; stronger effect = higher value; strain carries analog-sensitive mutant Cbk1 kinase
[15] = RAM signaling pathway blockade in yeast – S. cerevisiae, Pdr1DBD-CYC8 efflux-inhibited sensitized strain, primary screen (AID 1298;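 active means RAM network inhibition above 8.4% in each of two replicates, 3 SD over the compound average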;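 further: 0% = DMSO untreated cells without growth and 100% = 10 µM 1-NA-PP1 full growth; higher means more yeast growth rescued from 5-FOA killing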); settings: S. cerevisiae cbk1-as DSE1-URA3 strain, 5-FOA growth OD615, 2 d; at 50 µM; stronger effect = higher value
[16] = H69AR cells + 2 uM doxorubicin, measured here: viability with 2 uM doxorubicin, stronger effect = lower value
[17] = H69AR cells, compound alone cytotoxicity

Receptor tyrosine-protein kinase erbB-2 (Homo sapiens), sequence (P04626 whole entry, looked up): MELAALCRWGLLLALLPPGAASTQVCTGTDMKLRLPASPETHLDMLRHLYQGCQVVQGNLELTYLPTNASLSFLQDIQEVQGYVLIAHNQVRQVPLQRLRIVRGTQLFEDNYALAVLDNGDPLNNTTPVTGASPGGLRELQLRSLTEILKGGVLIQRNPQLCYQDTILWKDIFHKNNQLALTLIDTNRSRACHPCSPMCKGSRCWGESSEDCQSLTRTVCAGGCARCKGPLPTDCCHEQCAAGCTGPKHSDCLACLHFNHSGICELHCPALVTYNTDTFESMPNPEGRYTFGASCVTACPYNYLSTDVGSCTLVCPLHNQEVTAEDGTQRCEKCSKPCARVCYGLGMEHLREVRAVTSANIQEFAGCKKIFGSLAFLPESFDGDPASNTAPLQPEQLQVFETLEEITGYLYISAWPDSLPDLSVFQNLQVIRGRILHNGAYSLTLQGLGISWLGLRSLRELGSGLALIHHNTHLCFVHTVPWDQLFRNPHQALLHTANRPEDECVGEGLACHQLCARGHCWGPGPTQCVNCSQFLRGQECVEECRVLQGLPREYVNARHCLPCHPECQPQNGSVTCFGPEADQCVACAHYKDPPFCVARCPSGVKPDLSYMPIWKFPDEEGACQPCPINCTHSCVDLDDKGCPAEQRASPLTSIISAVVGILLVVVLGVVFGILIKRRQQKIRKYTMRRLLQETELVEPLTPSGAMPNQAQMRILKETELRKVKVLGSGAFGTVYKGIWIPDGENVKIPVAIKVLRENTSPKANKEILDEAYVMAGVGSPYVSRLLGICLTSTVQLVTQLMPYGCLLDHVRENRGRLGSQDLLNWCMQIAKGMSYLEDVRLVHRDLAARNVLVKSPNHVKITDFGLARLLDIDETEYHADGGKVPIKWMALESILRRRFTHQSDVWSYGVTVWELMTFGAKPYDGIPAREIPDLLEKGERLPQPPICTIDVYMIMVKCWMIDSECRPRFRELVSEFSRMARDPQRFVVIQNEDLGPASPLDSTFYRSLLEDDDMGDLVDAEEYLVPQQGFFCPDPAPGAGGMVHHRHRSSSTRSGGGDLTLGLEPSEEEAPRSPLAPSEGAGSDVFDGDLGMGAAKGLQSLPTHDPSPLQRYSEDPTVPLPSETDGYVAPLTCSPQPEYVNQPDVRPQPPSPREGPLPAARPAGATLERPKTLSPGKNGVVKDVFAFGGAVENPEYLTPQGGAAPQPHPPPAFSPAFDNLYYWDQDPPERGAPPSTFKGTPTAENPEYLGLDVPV

CCN(CC)S(=O)(=O)c1ccc2oc(C(=O)N3CCOCC3)c(C)c2c1
79.5%: viability [1]
inactive: Her2 level [2] 101% | viability [3] 79.5% | viability [4] 106% | viability [5] 96.5% | differential viability (reversal) ([6]; H69AR cells + 2 uM doxorubicin) -0.525% | inhibition [7] 0.67% | inhibition [8] -4.84% | growth inhibition [9] -6.28% | growth inhibition [10] -17.5% | viability increase [11] 0.12% | viability [12] 93.7% | viability [13] 98.8% | inhibition [14] -0.09% | RAM network inhibition [15] -0.22%
97%: viability [6, 16]
96.5%: viability [6, 17]

COc1ccc(-n2nnnc2SCC(=O)N2CCOCC2)cc1
88.6%: viability [6, 16]
inactive: Her2 level [2] 92% | viability [3] 93% | viability [4] 83.8% | viability [5] 89.2% | differential viability (reversal) ([6]; H69AR cells + 2 uM doxorubicin) 0.58% | inhibition [7] -4.67% | inhibition [8] -0.5% | growth inhibition [9] -2.94% | growth inhibition [10] -5.96% | viability increase [11] -1.07% | viability [12] 96.2% | viability [13] 98.8% | inhibition [14] 0.85% | RAM network inhibition [15] 3.08%
93%: viability [1]
89.2%: viability [6, 17]

CCCc1cc(C(=O)Nc2sc(C)c(C)c2C(=O)OCC)no1
inactive: Her2 level [2] 79% | viability [3] 86% | viability [4] 85.8% | viability [5] 92.6% | differential viability (reversal) ([6]; H69AR cells + 2 uM doxorubicin) 0.625% | inhibition [7] -1.79% | inhibition [8] 1.17% | growth inhibition [9] -10.7% | growth inhibition [10] 2.83% | viability increase [11] 2.07% | viability [12] 102% | viability [13] 97.9% | inhibition [14] 3.55% | RAM network inhibition [15] 7.13%
92%: viability [6, 16]
86%: viability [1]
92.6%: viability [6, 17]

COc1ccc(S(=O)(=O)Cc2ccc(C(=O)N3CCOCC3)o2)cc1
101%: viability [6, 16]
99.5%: viability [6, 17]
106%: viability [1]
inactive: Her2 level [2] 126% | viability [3] 106% | viability [4] 94.2% | viability [5] 99.5% | differential viability (reversal) ([6]; H69AR cells + 2 uM doxorubicin) -1.56% | inhibition [7] 0% | inhibition [8] -0.83% | growth inhibition [9] -4.55% | growth inhibition [10] -13.3% | viability increase [11] -0.14% | viability [12] 111% | viability [13] 99.2% | inhibition [14] 0.96% | RAM network inhibition [15] 1.62%

O=C(c1ccc2nc(N3CCCCC3)sc2c1)N1CCN(c2ccccn2)CC1
100%: viability [6, 16]
87%: viability [1]
inactive: Her2 level [2] 102% | viability [3] 87% | viability [4] 68.1% | viability [5] 102% | differential viability (reversal) ([6]; H69AR cells + 2 uM doxorubicin) 2.3% | inhibition [7] -1.54% | inhibition [8] 1% | growth inhibition [9] 2.65% | growth inhibition [10] -0.825% | viability increase [11] 0.27% | viability [12] 106% | viability [13] 98.6% | inhibition [14] 2.38% | RAM network inhibition [15] -1.58%
102%: viability [6, 17]

Cc1nnc(NC(=O)CSc2cn(CCNC(=O)c3ccccc3)c3ccccc23)s1
80.4%: viability [6, 17]
83.5%: viability [1]
66.8%: viability [6, 16]
inactive: Her2 level [2] 106% | viability [3] 83.5% | viability [4] 75.5% | viability [5] 80.4% | differential viability (reversal) ([6]; H69AR cells + 2 uM doxorubicin) 13.6% | inhibition [7] -3.2% | inhibition [8] -4.17% | growth inhibition [9] 3.24% | growth inhibition [10] 17% | viability increase [11] -0.89% | viability [12] 93.5% | viability [13] 88% | inhibition [14] -0.12% | RAM network inhibition [15] 1.15%

CN(C)S(=O)(=O)c1ccc2c(c1)c(=O)c(C(=O)NCCCN1CCCCCC1)cn2C
110%: viability [1]
102%: viability [6, 17]
inactive: Her2 level [2] 105% | viability [3] 110% | viability [4] 90.7% | viability [5] 102% | differential viability (reversal) ([6]; H69AR cells + 2 uM doxorubicin) -4.19% | inhibition [7] -1.03% | inhibition [8] -7.83% | growth inhibition [9] 9.68% | growth inhibition [10] 8.09% | viability increase [11] -1.28% | viability [12] 103% | viability [13] 99.5% | inhibition [14] 0.785% | RAM network inhibition [15] 0.76%
106%: viability [6, 16]

Cc1cc(NC(=O)CSc2nc3c(c(=O)n2Cc2ccccc2)SC(C)C3)no1 (stereo not given)
92.1%: viability [6, 17]
76.3%: viability [6, 16]
inactive: Her2 level [2] 106% | viability [3] 104% | viability [4] 74.5% | viability [5] 92.1% | differential viability (reversal) ([6]; H69AR cells + 2 uM doxorubicin) 15.8% | inhibition [7] -3.33% | inhibition [8] -1.83% | growth inhibition [9] -2.67% | growth inhibition [10] -0.455% | viability increase [11] -2.6% | viability [12] 100% | viability [13] 92.4% | inhibition [14] 2.35% | RAM network inhibition [15] 8.6%
104%: viability [1]

Cc1ccc(C(c2sc3ncnn3c2O)N2CC(C)CC(C)C2)cc1 (stereo not given)
118%: viability [1]
inactive: Her2 level [2] 102% | viability [3] 118% | viability [4] 82.8% | viability [5] 97.9% | differential viability (reversal) ([6]; H69AR cells + 2 uM doxorubicin) 13.6% | inhibition [7] -4.53% | inhibition [8] 1.67% | growth inhibition [9] -6.75% | growth inhibition [10] -6.62% | viability increase [11] 4.2% | viability [12] 99.8% | viability [13] 97% | inhibition [14] 0.24% | RAM network inhibition [15] 1.25%
97.9%: viability [6, 17]
84.3%: viability [6, 16]

Cc1ccc(C(=O)OCC(=O)Nc2ccc3c(c2)OCO3)o1
110%: viability [1]
97.3%: viability [6, 17]
inactive: Her2 level [2] 118% | viability [3] 110% | viability [4] 102% | viability [5] 97.3% | differential viability (reversal) ([6]; H69AR cells + 2 uM doxorubicin) 1.98% | inhibition [7] -2.16% | inhibition [8] -5.87% | growth inhibition [9] -4.63% | growth inhibition [10] -8.6% | viability increase [11] -1.03% | viability [12] 97.6% | viability [13] 99.3% | inhibition [14] 0.95% | RAM network inhibition [15] 2.58%
95.3%: viability [6, 16]
